# Values joined by “and” are separate entries in the source; they are usually repeats but may differ in a detail not shown here. Equal values may be shown once. Where a name gives a salt, the structure may show the parent alone. Out of some 5,800 compounds screened, about 620 (11%) showed activity. Shown is part of a subset that was picked to be rich in actives. Values without a mark were called inactive.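 The calls were made as follows: active = score above a cut-off or among the top three wells of a plate; in these data no inactive exceeds 0.85.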
# Tested on: primary human hepatic stellate cells (donor 1)
# Experiment: scaled lipid accumulation score (0 = DMSO-like, 1 = nortriptyline-like); higher = stronger HSC inactivation (lipid re-accumulation), active = hit call of the paper
# Settings: 48 h
# [1] = library stock concentration: 10 mM
# [2] = library stock concentration: 6.4 mM
# [3] = library stock concentration: 3.33 mM
# [4] = library stock concentration: 80 uM
# [5] = library stock concentration: 400 uM
# [6] = library stock concentration: 2 mM
# [7] = library stock concentration: 1 mM
compound,measurement,setting,value
CC1CC(OC(=O)C(O)c2ccccc2)CC(C)(C)N1C (configuration not stated) [Eucatropine hydrochloride],scaled lipid accumulation score,,≤ 0
same,scaled lipid accumulation score,library stock concentration: 6.1 mM,≤ -0.001
same,scaled lipid accumulation score,[1],≤ 0
CC1O[C@H](O[C@]2(O[C@H]3CC[C@@]4(C)C(=CC[C@H]5[C@@H]6C[C@H]7[C@H]([C@H](C)[C@H]8CC[C@H](C)CN87)[C@@]6(C)CC[C@@H]54)C3)C[C@@H](O[C@@H]3OC(CO)[C@@H](O)[C@@H](O)C3O)[C@@H](O)C(CO)O2)C(O)[C@@H](O)[C@H]1O (stereo partly drawn) [Solanine alpha],scaled lipid accumulation score,,≤ 0
CNC(=C[N+](=O)[O-])NCCSCc1ccc(CN(C)C)o1 [Ranitidine hydrochloride],scaled lipid accumulation score,,≤ 0
same,scaled lipid accumulation score,[1],≤ 0 and ≤ -0.006
CNC(=C[N+](=O)[O-])NCCSCc1ccc(CN(C)C)o1 [Ranitidine HCl],scaled lipid accumulation score,[2],≤ 0
Cc1ccc(NC(=O)NCCSCc2ccc(CN(C)C)o2)cc1Cl,scaled lipid accumulation score,[1],0.931 (active)
CNC(=C[N+](=O)[O-])NCCSCc1ccc(CN(C)C)o1 [Ranitidine],scaled lipid accumulation score,[3],≤ 0
same,scaled lipid accumulation score,[2],≤ 0
same,scaled lipid accumulation score,[1],0.049 and ≤ 0
CN(C)C/C=C/C(=O)Nc1ccc(C(=O)Nc2cccc(Nc3nccc(-c4cccnc4)n3)c2)cc1,scaled lipid accumulation score,[1],1.15 (active)
CN(C)C/C=C/C(=O)Nc1cccc(Nc2ncc3c(n2)N(C)c2ccccc2C(=O)N3C)c1,scaled lipid accumulation score,[4],≤ -0.009
same,scaled lipid accumulation score,[5],0.1
same,scaled lipid accumulation score,[6],0.846
same,scaled lipid accumulation score,[1],0.566
Cc1cc(NC(=O)c2cccc(NC(=O)C=CCN(C)C)c2)ccc1Nc1nccc(-c2cccnc2)n1,scaled lipid accumulation score,[3],1.08 (active)
same,scaled lipid accumulation score,[1],1.02 (active)
CN(C)C/C=C/C(=O)Nc1ccc(C(=O)Nc2cccc(Nc3ncc(Cl)c(-c4c[nH]c5ccccc45)n3)c2)cc1,scaled lipid accumulation score,[4],0.587
same,scaled lipid accumulation score,[5],0.669
same,scaled lipid accumulation score,[6],0.638
same,scaled lipid accumulation score,[1],0.41
C[C@@H]1CC2C3C[C@H](F)C4=CC(=O)C=C[C@]4(C)[C@@]3(F)[C@@H](O)C[C@]2(C)[C@@]1(O)C(=O)COC(=O)C(C)(C)C (some centres not stated) [Flumethazone pivalate],scaled lipid accumulation score,library stock concentration: 4 mM,0.012
same,scaled lipid accumulation score,[1],≤ 0
"c1ccc2c(-c3ccncc3)c[nH]c2c1 [Rho Kinase Inhibitor III, Rockout]",scaled lipid accumulation score,[3],≤ 0
COc1ccc(-c2ccc3cc(C(=O)O)ccc3c2)cc1C12CC3CC(CC(C3)C1)C2,scaled lipid accumulation score,[1],0.008
COc1ccc(-c2ccc3cc(C(=O)O)ccc3c2)cc1C12CC3CC(CC(C3)C1)C2 [Adapalene],scaled lipid accumulation score,[3],≤ 0
same,scaled lipid accumulation score,[1],≤ 0
COc1cc(-c2cc(-c3cccc(O)c3)cnc2N)cc(OC)c1OC,scaled lipid accumulation score,[3],≤ -0.009
same,scaled lipid accumulation score,[1],≤ 0
"CC(=O)NC(CC(=O)O)C(=O)O (racemic) [Aspartic acid, N-acetyl (R,S)]",scaled lipid accumulation score,,0.182
N/C(=N\C(=O)c1nc(Cl)c(N)nc1N)NCc1ccccc1 [Benzamil hydrochloride],scaled lipid accumulation score,,0.168
Cl.N/C(=N\C(=O)c1nc(Cl)c(N)nc1N)NCc1ccc(Cl)cc1Cl,scaled lipid accumulation score,library stock concentration: 11.8 mM,0.876 (active)
NC(=O)NC(=O)Cc1ccccc1 [Phenacemide],scaled lipid accumulation score,[1],≤ 0
Cl.N/C(=N\C(=O)c1nc(Cl)c(N)nc1N)NCc1ccccc1 [Benzamil hydrochloride],scaled lipid accumulation score,[1],1.09 (active)
N/C(=N\C(=O)c1nc(Cl)c(N)nc1N)NCc1ccccc1 [Benzamil],scaled lipid accumulation score,library stock concentration: 6.3 mM,0.287
N[C@H](Cc1ccccc1)C(=O)O [D-phenylalanine],scaled lipid accumulation score,[1],≤ -0.022
Cl.N/C(=N\Cc1ccccc1)NC(=O)c1nc(Cl)c(N)nc1N,scaled lipid accumulation score,library stock concentration: 14 mM,1.1 (active)
"CCCCC/C=C\CCCC/C=C\C/C=C\CCCC(=O)O [5(Z),8(Z),14(Z)-Eicosatrienoic Acid]",scaled lipid accumulation score,[7],≤ 0
CCCCC[C@H](O)/C=C/[C@@H]1[C@H](C/C=C\CCCC(=O)O)[C@@H](O)C[C@H]1O [8-iso Prostaglandin F2.alpha.],scaled lipid accumulation score,[7],≤ 0
CC(C)(C)n1nc(-c2cccc3ccccc23)c2c(N)ncnc21 [1-Naphthyl PP1],scaled lipid accumulation score,[1],0.016
"CC(C)(C)C#Cc1cc(N(C(=O)[C@H]2CC[C@H](C)CC2)[C@H]2CC[C@H](O)CC2)c(C(=O)O)s1 [VX-222 (VCH-222, Lomibuvir)]",scaled lipid accumulation score,[3],≤ 0
same,scaled lipid accumulation score,[1],0.047
Cc1c(O)c(=O)ccn1C,scaled lipid accumulation score,[1],≤ 0
O.O.O.O.O=C([O-])CC(O)(CC(=O)[O-])C(=O)[O-].[Li+].[Li+].[Li+] [Lithium citrate],scaled lipid accumulation score,library stock concentration: 9.5 mM,≤ 0
same,scaled lipid accumulation score,[1],0.016
CCCCC/C=C\C\C=C/C=C/C=C/CC(=O)CCCC(=O)O [5-Ketoeicosatetraenoic acid],scaled lipid accumulation score,library stock concentration: 100 uM,≤ -0.021
CC(C)NCC(O)COc1ccccc1-n1cccc1 (configuration not stated) [Isamoltane hemifumarate],scaled lipid accumulation score,[1],0.25
CCCCCC=CCC=CCC=CCC=CCCCC(=O)SCC(O)CO (configuration not stated) [Arachidonoyl-1-thio-Glycerol],scaled lipid accumulation score,[7],0.021
CC(C)(Oc1ccc(Cl)cc1)C(=O)OCCOC(=O)c1cccnc1 [Etofibrate],scaled lipid accumulation score,[3],≤ 0
same,scaled lipid accumulation score,[1],≤ -0.001
C[C@@H]1C[C@H]2[C@@H]3CCC4=CC(=O)C=C[C@]4(C)[C@@]3(F)[C@@H](O)C[C@]2(C)[C@@]1(O)C(=O)CO [Dexamethasone],scaled lipid accumulation score,library stock concentration: 5.1 mM,≤ -0.006 and ≤ -0.001
same,scaled lipid accumulation score,[1],≤ 0 and ≤ -0.006
same,scaled lipid accumulation score,library stock concentration: 12.7 mM,0.007
C[C@@H]1C[C@H]2[C@@H]3CCC4=CC(=O)C=C[C@]4(C)[C@@]3(F)[C@@H](O)C[C@]2(C)[C@@]1(O)C(=O)CO [Dexamethasone (DHAP)],scaled lipid accumulation score,[3],0.017
same,scaled lipid accumulation score,[1],≤ 0
CN(C)CC/C=C1/c2ccccc2Sc2ccc(Cl)cc21 [Chlorprothixene hydrochloride],scaled lipid accumulation score,library stock concentration: 5.7 mM,0.756
same,scaled lipid accumulation score,[1],0.429 and 0.701
CN(C)CC/C=C1\c2ccccc2CSc2ccccc21 [Dosulepin hydrochloride],scaled lipid accumulation score,,0.845
CN(C)CC/C=C1\c2ccccc2Sc2ccc(Cl)cc21.Cl [Chlorprothixene hydrochloride],scaled lipid accumulation score,,0.902 (active)
CN(C)CC/C=C1/c2ccccc2Sc2ccc(Cl)cc21 [Chlorprothixene],scaled lipid accumulation score,[3],0.345
CN(C)CCC=C1c2ccccc2Sc2ccc(Cl)cc21 [Chlorprothixene],scaled lipid accumulation score,[1],1.03 (active)
